# In publication PMC8769072, “Proteome‐scale mapping of binding sites in the unstructured regions of the human proteome” (Molecular Systems Biology, 2022):
# Biological target: USP7 53-206, Q93009
# Sequence (Q93009 53-206): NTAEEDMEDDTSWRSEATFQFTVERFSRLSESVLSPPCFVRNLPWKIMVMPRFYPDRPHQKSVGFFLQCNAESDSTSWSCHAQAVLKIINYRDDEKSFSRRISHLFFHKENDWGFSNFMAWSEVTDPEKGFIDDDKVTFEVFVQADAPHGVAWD
row,Binder,selected by phage display
1,"SSVPTTINTIGTSTST [SAMD4A, Q9UPU9]",confidence 2 (active)
2,"EHAEIARWGQTLPTTS [SPTBN4, Q9H254]",confidence 2 (active)
3,"ASGSSVPSSPVSESVL [GRM1, Q13255]",confidence 4 (active)
4,"LAGPSLSSSSFSPSSS [ZFP36, P26651]",confidence 2 (active)
5,"TVPSHSSHATAVTTSN [SAP130, Q9H0E3]",confidence 4 (active)
6,"QSHLATAGSTSSHSLQ [ESR1, P03372]",confidence 3 (active)
7,"HVSNDASSSVAESSSP [KIAA0408, Q6ZU52]",confidence 3 (active)
8,"VSAPGRSIEASVDVPA [AHNAK2, Q8IVF2]",confidence 2 (active)
9,"SSSSSLSSASSSSTVV [ING3, Q9NXR8]",confidence 2 (active)
10,"DASSQTRMVHASASTS [BSN, Q9UPA5]",confidence 3 (active)
11,"SFGINVATPGSSTTTG [POM121, Q96HA1]",confidence 3 (active)
12,"AASTSVTAGWGDVASS [HIPK2, Q9H2X6]",confidence 2 (active)
13,"TVITSVSSASSSSTVL [KLF12, Q9Y4X4]",confidence 4 (active)
14,"STMPESPSSSTTATTT [SP4, Q02446]",confidence 3 (active)
15,"SSSSPSPPPLSAISSV [PRDM2, Q13029]",confidence 2 (active)
16,"SGMVTNSVPTASSSVL [SALL1, Q9NSC2]",confidence 4 (active)

row,Binder,selected by phage display
1,"MPIVMARDLEETASSS [TTLL5, Q6EMB2]",confidence 3 (active)
2,"LPSTSGSEGVPFRTVS [EPHA2, P29317]",confidence 2 (active)
3,"GPSSSTTTTTTTTEQP [MAP3K1, Q13233]",confidence 3 (active)
4,"SGSVQTSSPPQLETVR [ARAP2, Q8WZ64]",confidence 2 (active)
5,"SAMSVPGMSTGTVLGA [ARNTL2, Q8WYA1]",confidence 2 (active)
6,"MDTEPNPGTSSVSTTT [PHC3, Q8NDX5]",confidence 2 (active)
7,"AYEGPSTSVVPTPDEG [MAGEE1, Q9HCI5]",confidence 4 (active)
8,"SLQNQQNAHTSRMLQV [GPR179, Q6PRD1]",confidence 2 (active)
9,"MPSSSHGSMGGYNHSV [SS18, Q15532]",confidence 2 (active)
10,"AMPAPTPSSSPVPTLS [NXF1, Q9UBU9]",confidence 2 (active)
11,"PLTASSEQTAASSSSS [WBP1, Q96G27]",confidence 2 (active)
12,"DRASSSSGTIVQEAYG [SYNE2, Q8WXH0]",confidence 2 (active)
13,"DVPSVSDHSQQVVDSG [KAT6A, Q92794]",confidence 3 (active)
14,"VALEHERAAAAGSSSS [ABHD12, Q8N2K0]",confidence 3 (active)
15,"MSVSSISSAGSSVASA [MARK1, Q9P0L2]",confidence 3 (active)
